# Test results taken from PubChem BioAssay.
# Activity calls are given as the source filed them. Unless noted, no rule for the calls is given here.
# Key:
# [1] = A549 cell viability effects, profiling panel, calcein-AM fluorescence, 48 h, basal (AID 1162); settings: higher = more signal; also: test concentration not given here
# [2] = adipocyte viability effects, profiling panel, cell-based, 3T3-L1 adipocytes, calcein-AM fluorescence, 48 h, basal (AID 1163); settings: 3T3-L1 adipocytes viability, higher = more signal; also: test concentration not given here
# [3] = HepG2 cell viability effects, profiling panel, calcein-AM fluorescence, 48 h, basal (AID 1164); settings: higher = more signal; also: test concentration not given here
# [4] = MM1S cell viability effects, profiling panel, calcein-AM fluorescence, 48 h, basal (AID 1165); settings: higher = more signal;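 also: viability of MM1S multiple myeloma cells under basal unstimulated conditions; test concentration not given here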
# [5] = basal RPMI8226 viability, no added stimulus, profiling panel, cell-based, calcein-AM fluorescence, 48 h, PK04 Diversity Set (AID 1166); settings: RPMI8226 myeloma viability, higher = more signal;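 also: cells grown under basal conditions without added stimulus; test concentration not given here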
# [6] = basal HepG2 mitochondrial membrane potential changes, profiling panel, cell-based, JC-1 fluorescence, 24 h, 100 nL compound (AID 1167); settings: higher = more signal; also: test concentration not given here
# [7] = basal 3T3-L1 adipocyte mitochondrial potential changes, profiling panel, cell-based, JC-1 fluorescence, 3T3-L1 adipocytes, 24 h, 100 nL compound (AID 1168); settings: JC-1 mitochondrial fluorescence, higher = more signal, called active from +8 up or from −8 down; also: test concentration not given here
# [8] = basal RPMI8226 mitochondrial membrane potential changes, profiling panel, cell-based, JC-1 fluorescence, 24 h, 100 nL compound (AID 1169); settings: RPMI8226 myeloma, JC-1 mitochondrial potential fluorescence, higher = more signal; also: test concentration not given here
# [9] = basal MM1S mitochondrial membrane potential changes, profiling panel, cell-based, JC-1 fluorescence, 24 h, 100 nL compound (AID 1170); settings: higher = more signal; also: test concentration not given here
# [10] = A549 lung cancer cell viability effects, profiling panel, resazurin fluorescence, 24 h, PK04 Diversity Set (AID 1171); settings: higher = more signal, called active from +8 up or from −8 down; also: test concentration not given here
# [11] = HepG2 liver cancer cell viability effects, profiling panel, resazurin fluorescence, 24 h, PK04 Diversity Set (AID 1172); settings: higher = more signal; also: test concentration not given here
# [12] = basal S. cerevisiae growth modulation, no modifier, primary screen, OD600, strain BY4716, 24 h, basal condition (AID 1173); settings: OD600, 24 h, higher = more signal, called active from +8 up or from −8 down
# [13] = MM1S myeloma cell viability, profiling panel, resazurin fluorescence, basal, 24 h, PK04 Diversity Set (AID 1174); settings: higher = more signal, called active from +8 up or from −8 down;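 also: MM1S multiple myeloma cell line; test concentration not given here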
# [14] = molecular target: Dihydroorotate dehydrogenase (quinone), mitochondrial (Plasmodium falciparum (isolate 3D7)) (UniProt Q08210); experiment: PfDHODH enzyme inhibitors, primary screen, biochemical, C-terminal His tag, absorbance 600 nm (AID 1175); settings: DCIP absorbance 600 nm, higher = more signal, called active from +8 up or from −8 down;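 also: recombinant parasite enzyme with a five histidine tag at its C terminus; test concentration not given here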
# [15] = P. aeruginosa biofilm formation inhibitors, primary screen, strain PAO1, LB-PBS medium, absorbance 600 nm (AID 1176); also: test concentration not given here; settings: P. aeruginosa PAO1 growth/biofilm, A600, 12 h; higher = more signal
# [16] = S. cerevisiae RM11-1a growth modifiers, primary screen, strain RM11-1a, OD600, basal, 24 h (AID 1177); settings: OD600, 24 h, higher = more signal, called active from +8 up or from −8 down;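 also: cultures grown under basal conditions with no added stressor; test concentration not given here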
# [17] = E. coli acrAB mutant growth effects, primary screen, E. coli filamentation inducers, strain DRC39, OD650, 24 h (AID 1178); settings: higher = more signal, called active from +8 up or from −8 down;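 also: growth measured as culture turbidity by optical density at 650 nm; test concentration not given here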
# [18] = E. coli acrAB mutant growth effects, primary screen, E. coli filamentation inducers, strain DRC39, OD650, 48 h (AID 1179);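 also: screen aims at cell division blockers that make cells filament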; settings: E. coli DRC39 delta-acrAB growth, higher = more signal, called active from +8 up or from −8 down
# [19] = RPMI8226 myeloma cell viability, profiling panel, resazurin fluorescence, basal, 24 h, PK04 Diversity Set (AID 1180); settings: higher = more signal;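 also: RPMI8826 multiple myeloma cell line at 5000 cells per well; test concentration not given here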
# [20] = molecular target: E3 ubiquitin-protein ligase XIAP (Homo sapiens) (UniProt P98170); experiment: XIAP binders, primary screen, biophysical, small-molecule microarray, fluorescence 635 nm (AID 1181); settings: small-molecule microarray binding, higher = more signal;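 also: score merges 667 nm emission and signal to noise over triplicate slides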
# Sequence of E3 ubiquitin-protein ligase XIAP (Homo sapiens) (P98170 whole entry, looked up): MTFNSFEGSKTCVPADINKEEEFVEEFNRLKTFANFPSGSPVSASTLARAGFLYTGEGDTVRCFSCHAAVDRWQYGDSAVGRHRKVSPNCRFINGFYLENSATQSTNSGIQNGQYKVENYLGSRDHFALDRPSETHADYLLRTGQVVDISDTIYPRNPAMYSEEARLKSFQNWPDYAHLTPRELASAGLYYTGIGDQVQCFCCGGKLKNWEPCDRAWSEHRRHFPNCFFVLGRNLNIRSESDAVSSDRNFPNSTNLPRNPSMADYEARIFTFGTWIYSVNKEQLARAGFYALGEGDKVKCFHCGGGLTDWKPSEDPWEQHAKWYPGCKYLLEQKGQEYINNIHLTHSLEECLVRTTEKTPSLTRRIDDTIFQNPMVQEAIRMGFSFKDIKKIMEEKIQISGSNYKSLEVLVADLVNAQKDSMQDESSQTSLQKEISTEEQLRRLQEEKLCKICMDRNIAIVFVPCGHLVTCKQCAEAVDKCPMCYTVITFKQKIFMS
# Sequence of Dihydroorotate dehydrogenase (quinone), mitochondrial (Plasmodium falciparum (isolate 3D7)) (Q08210 whole entry, looked up): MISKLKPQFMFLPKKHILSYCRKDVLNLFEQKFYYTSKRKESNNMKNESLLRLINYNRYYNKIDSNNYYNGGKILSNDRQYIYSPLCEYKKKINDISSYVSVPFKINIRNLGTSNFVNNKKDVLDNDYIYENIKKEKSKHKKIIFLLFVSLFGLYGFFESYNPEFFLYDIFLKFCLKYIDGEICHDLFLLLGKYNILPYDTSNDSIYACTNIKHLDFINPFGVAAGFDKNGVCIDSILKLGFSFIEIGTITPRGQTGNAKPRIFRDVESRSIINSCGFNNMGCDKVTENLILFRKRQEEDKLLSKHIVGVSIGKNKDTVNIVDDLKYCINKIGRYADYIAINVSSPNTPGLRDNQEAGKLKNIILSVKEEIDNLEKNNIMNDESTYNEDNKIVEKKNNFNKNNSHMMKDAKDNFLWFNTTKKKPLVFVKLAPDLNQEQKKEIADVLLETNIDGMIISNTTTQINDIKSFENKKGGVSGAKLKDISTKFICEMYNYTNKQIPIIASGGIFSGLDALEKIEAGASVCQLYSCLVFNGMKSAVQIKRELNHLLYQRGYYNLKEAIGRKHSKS
Compound,z-score [1],z-score [2],z-score [3],z-score [4],z-score [5],z-score [6],z-score [7],z-score [8],z-score [9],z-score [10],z-score [11],z-score [12],z-score [13],composite z-score [14],z-score [15],z-score [16],z-score [17],z-score [18],z-score [19],composite z-score [20]
COC(=O)[C@@]1(Cc2ccc(F)cc2)[C@H]2c3cc(C(=O)N(C)C)n(CCc4ccc(O)c(OC)c4)c3C[C@H]2CN1C(=O)c1ccccc1,0.558,-0.306,0.364,-0.254,-0.364,-0.27,-0.763 (inactive),-0.266,0.564,-0.905 (inactive),-0.275,0.358 (inactive),-0.0883 (inactive),0.124 (inactive),-0.263 (inactive),0.898 (inactive),-0.952 (inactive),-0.574 (inactive),0.28,-0.196
COCCOC(=O)N1C(=O)[C@@]2(c3ccccc31)[C@H](C(=O)N1CCN(c3ncccn3)CC1)[C@H]1C(=O)O[C@H](c3ccccc3)[C@H](c3ccccc3)N1[C@@H]2c1ccc(O)cc1,-0.337,0.176,0.102,-1.41,-0.441,0.745,-0.107 (inactive),0.263,0.0963,1.19 (inactive),-0.0067,0.056 (inactive),0.439 (inactive),-0.437 (inactive),1.81 (inactive),0.953 (inactive),-0.612 (inactive),0.075 (inactive),0.434,-0.222
C[N+](C)(C)CCCC[C@@H]1NC(=O)[C@H]2C[C@@H](C(=O)NCCCCCCN)[C@@H](c3ccc(O)cc3)N2C1=O,0.811,0.629,0.38,-1.39,0.135,1.28,0.367 (inactive),-0.0466,0.596,0.169 (inactive),-0.132,0.252 (inactive),0.99 (inactive),0.302 (inactive),-0.515 (inactive),1.18 (inactive),-0.231 (inactive),-0.185 (inactive),0.976,-0.0286
CCOC(=O)C[C@H]1[C@H](OC(=O)Cc2ccc3c(c2)OCO3)[C@@H](NC(=O)Cc2ccc(OC)cc2)c2cc(OCCCO)ccc2N1C(=O)c1ccc2ccccc2n1,2.47,0.189,1.37,0.631,-0.577,1.84,0.929 (inactive),0.628,0.819,-0.23 (inactive),-0.337,-1.12 (inactive),0.853 (inactive),-0.689 (inactive),0.82 (inactive),-2.18 (inactive),2.3 (inactive),2.12 (inactive),0.0153,0.0526
